Measurements published in PubChem BioAssay (Tox21).
Records with an inconclusive call do not appear. Activity calls are given as the source filed them. Unless noted, the call rests on the fitted dose curve; in most records, active means well fitted curve in the direction sought with a large enough effect in the repeat runs; inconclusive means weak or mixed curves; inactive means no such curve, though single readings can be large; an effect the other way counts as inactive or inconclusive.

Assays:
[1] = target: Thyrotropin receptor (Homo sapiens) (UniProt P16473); test: qHTS assay to identify small molecule antagonists of the thyroid stimulating hormone receptor (TSHR) signaling pathway (AID 1259385; calls by dose curve; further: nearly all actives have a fitted effect of over 20% in size)
Method in brief: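 TSHR-HEK293 cells (800/well) plated 18 h, then compounds with Ro20-1724 and TSH at 1.5 ng/mL final, 30 min at room temperature. cAMP quantified by HTRF (cAMP-d2/anti-cAMP-cryptate, 1 h); 15 concentrations in triplicate.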

[2] = target: Progesterone receptor (Homo sapiens) (UniProt P06401); test: qHTS assay to identify small molecule agonists of the progesterone receptor (PR) signaling pathway (AID 1346784; calls by dose curve; further: nearly all actives have a fitted effect of over 30% in size)
Method in brief: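 PR-UAS-bla HEK 293T cells (beta-lactamase reporter under UAS) in 2% charcoal-stripped FBS, dosed with 23 nL compound after 6 hr, incubated 16hr at 37C. LiveBLAzer B/G FRET substrate added, fluorescence read after 2 hours.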

[3] = target: Progesterone receptor (Homo sapiens) (UniProt P06401); test: qHTS assay to identify small molecule antagonists of the progesterone receptor (PR) signaling pathway (AID 1346795; active means well fitted inhibition curve with a large enough effect in the signal ratio in the repeat runs, not every such curve was filed as active; the % refers to the signal ratio; further: potency means the concentration at half of the fitted maximal effect)
Method in brief: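 PR-UAS-bla HEK293T cells with beta-lactamase reporter under UAS control, in 2% charcoal-stripped FBS, treated with compounds plus 1 nM promegestone (R5020, final) for 16 hr at 37C. Read-out: FRET beta-lactamase substrate fluorescence after 2 hr at room temperature.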

[4] = qHTS assay to identify small molecule antagonists of the progesterone receptor (PR) signaling pathway - cell viability counter screen (AID 1346798); further: series mostly up to about 92 µM; nearly all actives have a fitted effect of over 50% in size
Method in brief: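 PR-UAS-bla HEK293T cells, 3,000/well in 2% charcoal-stripped FBS medium, dosed with compounds plus R5020 agonist and incubated 16 h at 37C. Viability then measured in the same wells by CellTiter-Glo luminescence after 30 min at RT.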

[5] = qHTS assay to identify small molecule agonists of the progesterone receptor (PR) signaling pathway - cell viability counter screen (AID 1346799; calls by dose curve; further: nearly all actives have a fitted effect of over 45% in size)
Method in brief: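 Counter screen in the PR-UAS-bla HEK293T wells (2% charcoal-stripped FBS, 16 h compound exposure at 37 C) after the bla read. CellTiter-Glo added, 30 min at room temperature, luminescence read as cell viability.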

[6] = qHTS assay to identify small molecule antagonists of the TGF-beta/Smad signaling pathway - cell viability counter screen (AID 1346824); further: nearly all actives have a fitted effect of over 50% in size
Method in brief: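 SBE-bla HEK 293T cells, incubated overnight, then compound plus 0.25 ng/mL TGF-beta1 (stock added) for 5 hr at 37 C. Viability was read in the same wells by CellTiter-Glo luminescence after 30 min at room temperature.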

[7] = qHTS assay to identify small molecule agonists of the TGF-beta/Smad signaling pathway - cell viability counter screen (AID 1346829); further: top concentration of the series differs between compounds; nearly all actives have a fitted effect of over 45% in size
Method in brief: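 CellTiter-Glo luminescence readout; SBE-bla HEK 293T cells, overnight plating, compound 5 hr at 37 C/5% CO2, then bla substrate 2 hr RT, then CellTiter-Glo 30 min RT.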

[8] = qHTS assay to identify small molecule agonists of the TGF-beta/Smad signaling pathway (AID 1346859; active means well fitted activation curve with a large enough effect in the signal ratio in the repeat runs, not every such curve was filed as active; the % refers to the signal ratio; further: series mostly up to about 77 µM)
Method in brief: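 SBE-bla HEK293T cells plated overnight, then compound exposure for 5 h at 37 C. Beta-lactamase reporter read with LiveBLAzer B/G FRET substrate after 2 h at room temperature, fluorescence at 405 nm excitation, 460/530 nm emission.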

[9] = Human pregnane X receptor (PXR) small molecule agonists, qHTS cell viability counter screen (AID 1346977); further: nearly all actives have a fitted effect of over 50% in size
Method in brief: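 PXR-Luc HepG2 cells (2,000/well, 5% charcoal-stripped FBS) preincubated 5 hr, then exposed to compounds 24 hr at 37 C. Viability read in the same wells by CellTiter-Fluor fluorescence, reagent added at 23 hr, 1 hr incubation.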

[10] = Caspase-3/7 induction in HepG2 cells by small molecules, qHTS assay (AID 1346978); further: nearly all actives have a fitted effect of over 15% in size
Method in brief: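 Wild-type HepG2 cells, 2,000/well, settled 5 hr at 37 C and 5% CO2, then compound-treated for 17 hr; caspase-3/7 activity read by luminescent Caspase-Glo 3/7 after 30 min at room temperature.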

[11] = Caspase-3/7 induction in CHO-K1 cells by small molecules, qHTS cell viability counter screen (AID 1346979); further: nearly all actives have a fitted effect of over 35% in size; further: potency means the concentration at half of the fitted maximal effect
Method in brief: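 Wild-type CHO-K1 cells (1,500/well) treated with compound after 5 h plating; after 16 h at 37C, viability read as CellTiter-Fluor fluorescence following 1 h reagent incubation, in the same wells as the caspase read.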

[12] = Caspase-3/7 induction in CHO-K1 cells by small molecules, qHTS assay (AID 1346980); further: nearly all actives have a fitted effect of over 15% in size
Method in brief: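 Wild-type CHO-K1 cells exposed to compounds for 17hr at 37 C, 5% CO2. Caspase-3/7 activity then measured by Caspase-Glo 3/7 luminescence after 30min at room temperature.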

[13] = Caspase-3/7 induction in HepG2 cells by small molecules, qHTS cell viability counter screen (AID 1346981); further: series mostly up to about 92 µM; nearly all actives have a fitted effect of over 30% in size
Method in brief: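 Cell viability is measured as a cytotoxicity counter screen alongside the Caspase-Glo 3/7 readout in identical wells. Wild-type HepG2 cells are treated with test compounds for 16 hr at 37 C before CellTiter-Fluor addition and a 1-hr incubation.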

[14] = target: Thyrotropin-releasing hormone receptor (Homo sapiens) (UniProt P34981); test: qHTS assay to identify small molecule antagonists of the thyrotropin-releasing hormone receptor (TRHR) signaling pathway (AID 1346877; active means well fitted inhibition curve with a large enough effect in the repeat runs, not every such curve was filed as active; further: series mostly up to about 51 µM)
Method in brief: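 Antagonism is measured as suppression of the calcium response to 1 nM TRH in TRHR-HEK293 cells that have been dye-loaded for 2 h at 37 °C after overnight plating. Each compound is tested at 15 concentrations in triplicate.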

[15] = target: Thyrotropin-releasing hormone receptor (Homo sapiens) (UniProt P34981); test: qHTS assay to identify small molecule agonists of the thyrotropin-releasing hormone receptor (TRHR) signaling pathway (AID 1346891; calls by dose curve; further: series mostly up to about 58 µM)
Method in brief: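 HEK293 cells expressing TRHR plated 18 h at 37 C/5% CO2, calcium dye-loaded 2 h at 37 C, then compound added (agonist mode); kinetic calcium fluorescence read 3 min at 1 s intervals; 15 concentrations in triplicate.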

[16] = target: Nuclear receptor subfamily 1 group I member 2 (Homo sapiens) (UniProt O75469); test: Human pregnane X receptor (PXR) small molecule agonists, qHTS assay (AID 1346982); further: nearly all actives have a fitted effect of over 35% in size; further: potency means the concentration at half of the fitted maximal effect
Method in brief: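 Cells: HepG2 stably carrying PXR-Luc. Medium held 5% charcoal-stripped FBS. Compounds in DMSO added after 5 hr plating, incubated 24 hr, then luminescence quantified with ONE-Glo.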

[17] = qHTS assay to identify small molecule agonists of the estrogen receptor alpha (ER-alpha) signaling pathway in the presence of an antagonist - cell viability counter screen (AID 1259386);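 further: series mostly up to about 92 µM; cells exposed to compounds for 22 h at 37 °C before the viability read; nearly all actives have a fitted effect of over 30% in size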
Method in brief: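 Cytotoxicity was measured in parallel with the ERE-luciferase agonist screen, in the same wells. The cells were VM7Luc4E2, which endogenously express ER-alpha, and treatment was with compounds plus 10.0nM ICI-182,780 for 22hr.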

Measured: Potency

Thyrotropin-releasing hormone receptor (Homo sapiens), sequence (P34981 whole entry, looked up): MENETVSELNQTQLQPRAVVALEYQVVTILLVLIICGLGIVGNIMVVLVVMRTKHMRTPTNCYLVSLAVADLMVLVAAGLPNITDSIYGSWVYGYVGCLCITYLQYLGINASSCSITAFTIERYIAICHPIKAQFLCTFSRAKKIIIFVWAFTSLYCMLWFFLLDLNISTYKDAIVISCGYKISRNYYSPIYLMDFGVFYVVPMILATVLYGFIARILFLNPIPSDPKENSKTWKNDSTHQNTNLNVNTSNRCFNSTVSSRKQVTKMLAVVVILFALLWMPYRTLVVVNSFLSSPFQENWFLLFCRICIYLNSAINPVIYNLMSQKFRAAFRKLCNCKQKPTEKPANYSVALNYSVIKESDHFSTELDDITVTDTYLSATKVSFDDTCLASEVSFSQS
Nuclear receptor subfamily 1 group I member 2 (Homo sapiens), sequence (O75469 whole entry, looked up): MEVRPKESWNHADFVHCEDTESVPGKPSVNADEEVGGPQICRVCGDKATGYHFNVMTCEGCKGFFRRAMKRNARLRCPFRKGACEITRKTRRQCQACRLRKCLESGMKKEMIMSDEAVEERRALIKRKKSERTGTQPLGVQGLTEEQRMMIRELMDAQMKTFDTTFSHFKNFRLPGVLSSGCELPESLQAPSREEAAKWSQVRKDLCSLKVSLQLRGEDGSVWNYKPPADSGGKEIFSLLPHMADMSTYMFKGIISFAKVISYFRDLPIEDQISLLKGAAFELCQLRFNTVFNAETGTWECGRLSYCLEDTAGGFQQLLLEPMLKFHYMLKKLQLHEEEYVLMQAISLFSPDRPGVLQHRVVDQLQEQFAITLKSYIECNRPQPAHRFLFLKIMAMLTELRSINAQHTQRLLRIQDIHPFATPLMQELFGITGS
Thyrotropin receptor (Homo sapiens), sequence (P16473 whole entry, looked up): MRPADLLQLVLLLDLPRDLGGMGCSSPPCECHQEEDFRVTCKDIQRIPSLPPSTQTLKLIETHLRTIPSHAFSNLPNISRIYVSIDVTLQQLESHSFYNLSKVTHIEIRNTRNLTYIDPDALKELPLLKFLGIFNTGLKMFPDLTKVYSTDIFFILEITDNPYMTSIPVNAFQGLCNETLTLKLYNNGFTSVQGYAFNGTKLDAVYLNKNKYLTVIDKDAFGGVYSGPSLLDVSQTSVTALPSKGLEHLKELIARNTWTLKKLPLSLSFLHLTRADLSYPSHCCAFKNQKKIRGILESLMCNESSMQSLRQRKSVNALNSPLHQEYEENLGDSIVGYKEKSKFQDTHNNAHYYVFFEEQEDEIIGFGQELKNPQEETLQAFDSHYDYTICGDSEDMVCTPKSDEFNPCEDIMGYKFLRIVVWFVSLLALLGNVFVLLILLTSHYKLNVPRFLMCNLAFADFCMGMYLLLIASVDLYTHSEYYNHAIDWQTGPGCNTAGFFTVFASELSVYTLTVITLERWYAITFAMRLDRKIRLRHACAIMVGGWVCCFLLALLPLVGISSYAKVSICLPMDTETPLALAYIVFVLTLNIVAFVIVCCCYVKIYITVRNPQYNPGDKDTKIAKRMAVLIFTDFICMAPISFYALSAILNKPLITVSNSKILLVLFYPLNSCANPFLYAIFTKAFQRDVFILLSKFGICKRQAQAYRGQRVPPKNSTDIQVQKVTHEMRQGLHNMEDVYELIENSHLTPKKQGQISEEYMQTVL
Progesterone receptor (Homo sapiens), sequence (P06401 whole entry, looked up): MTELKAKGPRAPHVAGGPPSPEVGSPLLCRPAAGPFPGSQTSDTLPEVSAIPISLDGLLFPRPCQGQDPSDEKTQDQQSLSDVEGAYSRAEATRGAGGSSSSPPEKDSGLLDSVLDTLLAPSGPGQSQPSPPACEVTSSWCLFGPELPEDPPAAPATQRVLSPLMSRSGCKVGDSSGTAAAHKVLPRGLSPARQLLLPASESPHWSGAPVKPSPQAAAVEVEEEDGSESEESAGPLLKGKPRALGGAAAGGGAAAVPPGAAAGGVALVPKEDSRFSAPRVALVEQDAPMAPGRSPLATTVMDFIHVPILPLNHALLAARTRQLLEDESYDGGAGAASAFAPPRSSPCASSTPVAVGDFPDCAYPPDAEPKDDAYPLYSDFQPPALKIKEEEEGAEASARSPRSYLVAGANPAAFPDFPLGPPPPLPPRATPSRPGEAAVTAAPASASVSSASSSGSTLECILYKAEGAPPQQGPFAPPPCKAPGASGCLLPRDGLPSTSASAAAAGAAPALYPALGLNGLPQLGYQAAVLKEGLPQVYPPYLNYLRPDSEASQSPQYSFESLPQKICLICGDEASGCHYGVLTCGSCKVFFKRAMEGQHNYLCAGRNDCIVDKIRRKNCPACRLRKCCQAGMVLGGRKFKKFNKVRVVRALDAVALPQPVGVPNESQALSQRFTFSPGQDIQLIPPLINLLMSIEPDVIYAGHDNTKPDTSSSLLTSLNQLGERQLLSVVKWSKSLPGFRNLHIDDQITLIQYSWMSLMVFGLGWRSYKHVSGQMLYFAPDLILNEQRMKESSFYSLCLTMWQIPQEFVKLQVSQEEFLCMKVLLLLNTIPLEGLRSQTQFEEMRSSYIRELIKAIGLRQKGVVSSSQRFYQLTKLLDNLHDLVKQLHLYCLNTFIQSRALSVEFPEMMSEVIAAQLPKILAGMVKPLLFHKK

Clc1cccc(SC2CCNCC2)n1
not listed: [14] | [15] | [16] | [17]
inactive: all other assays above

COc1cc(CC(C)N)cc2c1OCO2 (stereo not given)
not listed: [17]
inactive: all other assays above

COP(=S)(OC)Oc1cc(Cl)c(I)cc1Cl
active: [3] 21.7 µM
not listed: [2] | [4] | [5] | [9] | [14] | [15]
inactive: all other assays above

CCOP(=S)(OCC)SCn1nnc2ccccc2c1=O
active: [3] 27.3 µM | [11] 68.6 µM | [16] 6.86 µM
not listed: [4] | [5] | [9] | [13] | [17]
inactive: all other assays above

CCOP(=S)(Oc1ccc([N+](=O)[O-])cc1)c1ccccc1 (stereo not given)
active: [3] 2.17 µM
not listed: [1] | [5] | [10] | [11]
inactive: all other assays above

COc1cc(Cl)c(OC)cc1Cl
not listed: [1] | [10]
inactive: all other assays above

CC[C@H]1C[C@H]2[C@@H]3CCC4=CC(=O)CC[C@@H]4[C@H]3CC[C@]2(C)[C@H]1O
inactive: [1] | [4] | [6] | [7] | [8] | [10] | [11] | [12] | [13]
active: [16] 9.44 µM

COCCOCCO
inactive: [1] | [2] | [9] | [12]
active: [16] 27.3 µM
